Results taken from PubChem BioAssay.
Activity calls are given as the source filed them.

Experiments:
[1] = small molecules captured by biotinylated probe aFSTL3 – biochemical, small-molecule microarray, fluorescence 635/667, stem cell growth factor project, primary screen (AID 1064); conditions: higher = more signal;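 further: measures binding of the biotinylated anti-FSTL3 antibody to printed compounds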
[2] = binders from COS7 lysate, DM2A8 probe, primary screen, torsin A project, cell lysate, small-molecule microarray, fluorescence 635/667 (AID 1065); conditions: higher = more signal, COS7 lysate expressing mutant human TOR1A
[3] = small molecules captured by biotinylated probe aFGF2 – biochemical, small-molecule microarray, fluorescence 635/667, stem cell growth factor project, primary screen (AID 1067); conditions: higher = more signal;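 further: measures binding of biotinylated aFGF2 protein to printed compounds on slides; z-score merges feature fluorescence and signal-to-noise across triplicate slides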
[4] = small molecules captured by biotinylated probe aFGF10 – biochemical, small-molecule microarray, fluorescence 635/667, stem cell growth factor project, primary screen (AID 1071); conditions: higher = more signal;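 further: score merges 667 nm spot intensity and signal to noise from triplicate slides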
[5] = molecular target: Neurogenic locus notch homolog protein 2 (Homo sapiens) (UniProt Q04721); test: small molecules binding Notch2 protein – biochemical, small-molecule microarray, 635 nm fluorescence, stem cell growth factors, primary screen (AID 1073); conditions: higher = more signal
Chain of Neurogenic locus notch homolog protein 2 (Homo sapiens) (Q04721 whole entry, looked up, canonical isoform): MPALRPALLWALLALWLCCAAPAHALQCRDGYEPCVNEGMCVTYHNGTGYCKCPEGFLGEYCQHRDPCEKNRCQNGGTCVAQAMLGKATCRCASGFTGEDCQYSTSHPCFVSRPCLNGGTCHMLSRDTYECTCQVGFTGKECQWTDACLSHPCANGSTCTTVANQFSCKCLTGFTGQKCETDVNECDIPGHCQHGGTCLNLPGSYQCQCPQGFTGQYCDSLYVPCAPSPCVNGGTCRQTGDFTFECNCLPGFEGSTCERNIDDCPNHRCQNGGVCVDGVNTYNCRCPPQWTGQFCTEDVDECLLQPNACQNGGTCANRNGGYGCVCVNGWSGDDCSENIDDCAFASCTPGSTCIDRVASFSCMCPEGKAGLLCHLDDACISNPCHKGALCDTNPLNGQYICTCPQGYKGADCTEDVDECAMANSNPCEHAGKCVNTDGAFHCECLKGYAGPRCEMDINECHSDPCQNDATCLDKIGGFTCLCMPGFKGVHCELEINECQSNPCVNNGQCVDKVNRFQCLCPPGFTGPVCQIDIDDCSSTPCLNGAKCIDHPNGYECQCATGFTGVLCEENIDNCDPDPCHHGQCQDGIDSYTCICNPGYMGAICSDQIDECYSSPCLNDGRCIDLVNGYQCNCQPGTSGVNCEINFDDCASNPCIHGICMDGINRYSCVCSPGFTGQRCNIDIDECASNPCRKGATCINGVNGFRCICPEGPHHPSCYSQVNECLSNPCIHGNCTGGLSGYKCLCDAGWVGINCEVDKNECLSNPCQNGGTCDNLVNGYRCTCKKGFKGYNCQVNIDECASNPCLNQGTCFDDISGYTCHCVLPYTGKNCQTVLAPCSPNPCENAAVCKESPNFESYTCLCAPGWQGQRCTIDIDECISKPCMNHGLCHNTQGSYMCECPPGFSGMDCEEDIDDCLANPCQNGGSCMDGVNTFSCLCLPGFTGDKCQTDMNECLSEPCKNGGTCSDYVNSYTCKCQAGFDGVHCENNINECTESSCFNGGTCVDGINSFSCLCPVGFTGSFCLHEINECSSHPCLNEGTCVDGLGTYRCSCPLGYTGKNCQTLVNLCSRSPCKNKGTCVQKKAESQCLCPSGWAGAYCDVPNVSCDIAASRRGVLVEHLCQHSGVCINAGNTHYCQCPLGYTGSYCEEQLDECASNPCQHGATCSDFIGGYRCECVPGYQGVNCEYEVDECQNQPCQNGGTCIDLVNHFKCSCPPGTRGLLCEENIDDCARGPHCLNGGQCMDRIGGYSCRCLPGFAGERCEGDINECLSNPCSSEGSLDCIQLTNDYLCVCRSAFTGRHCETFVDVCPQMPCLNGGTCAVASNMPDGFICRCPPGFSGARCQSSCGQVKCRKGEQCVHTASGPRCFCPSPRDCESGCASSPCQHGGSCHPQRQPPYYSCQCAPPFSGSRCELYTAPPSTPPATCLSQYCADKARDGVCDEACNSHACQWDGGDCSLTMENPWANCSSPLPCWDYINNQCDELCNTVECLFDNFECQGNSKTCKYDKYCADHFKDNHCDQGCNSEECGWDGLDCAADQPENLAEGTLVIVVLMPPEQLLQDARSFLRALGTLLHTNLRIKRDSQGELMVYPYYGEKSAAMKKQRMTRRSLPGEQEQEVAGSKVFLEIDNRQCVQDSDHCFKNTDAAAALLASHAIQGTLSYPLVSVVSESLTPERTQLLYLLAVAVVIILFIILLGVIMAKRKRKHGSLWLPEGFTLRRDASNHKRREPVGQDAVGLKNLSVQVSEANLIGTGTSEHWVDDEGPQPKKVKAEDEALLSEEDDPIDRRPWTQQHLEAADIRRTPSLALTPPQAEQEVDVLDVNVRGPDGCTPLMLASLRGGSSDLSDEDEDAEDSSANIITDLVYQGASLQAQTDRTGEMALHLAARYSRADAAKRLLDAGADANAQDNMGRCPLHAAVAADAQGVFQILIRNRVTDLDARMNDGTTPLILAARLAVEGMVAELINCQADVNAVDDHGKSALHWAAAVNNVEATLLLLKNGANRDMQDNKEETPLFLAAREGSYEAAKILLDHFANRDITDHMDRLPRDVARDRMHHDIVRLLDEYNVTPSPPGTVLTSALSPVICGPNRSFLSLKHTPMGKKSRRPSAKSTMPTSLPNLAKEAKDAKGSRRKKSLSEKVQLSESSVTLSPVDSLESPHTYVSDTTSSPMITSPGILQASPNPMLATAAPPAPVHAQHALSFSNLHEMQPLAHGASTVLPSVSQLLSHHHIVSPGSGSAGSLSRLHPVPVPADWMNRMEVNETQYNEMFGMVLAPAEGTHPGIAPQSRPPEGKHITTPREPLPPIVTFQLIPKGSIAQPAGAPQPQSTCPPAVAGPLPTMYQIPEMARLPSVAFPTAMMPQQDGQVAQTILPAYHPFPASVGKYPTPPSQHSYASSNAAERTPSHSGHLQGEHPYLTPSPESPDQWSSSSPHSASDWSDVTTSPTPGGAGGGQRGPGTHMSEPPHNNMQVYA

[6] = molecular target: Pro-neuregulin-1, membrane-bound isoform (Homo sapiens) (UniProt Q02297); test: small molecules binding neuregulin-1 protein – biochemical, small-molecule microarray, fluorescence 635/667, psychiatric disease protein project, primary screen (AID 1075); conditions: NRG1 binding, 635 nm fluorescence, higher = more signal;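 further: score combines 667 nm spot fluorescence with signal to noise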
[7] = system: Neuregulin-1 EGF-like domain; test: small molecules binding NRG1 EGF domain – biochemical, small-molecule microarray, 635 nm fluorescence, primary screen (AID 1081); conditions: higher = more signal;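 further: binding of the protein to compounds printed on small-molecule microarray slides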
[8] = FRG1 expression reporter modulators in myotubes – cell-based, C2C12 myotubes, firefly/Renilla luciferase, luminescence, FRG1 inhibition for FSHD, primary screen (AID 1084); conditions: FRG1 promoter luciferase, higher = more signal, called active from +8 up or from −8 down
[9] = small molecules captured by biotinylated probe aFST – biochemical, small-molecule microarray, fluorescence 635/667, stem cell growth factor project, primary screen (AID 1086); conditions: higher = more signal;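 further: score merges 667 nm fluorescence with signal-to-noise of each printed compound spot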
[10] = binders of probe aHhip on microarray, primary screen, stem cell growth factor project, biochemical, small-molecule microarray, fluorescence 635/667 (AID 1087); conditions: higher = more signal;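 further: score merges spot fluorescence at 667nm with spot signal to noise ratio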
[11] = system: PRMT1 (protein arginine N-methyltransferase 1); test: small molecules binding arginine methyltransferase PRMT1 – biochemical, small-molecule microarray, 635 nm fluorescence, primary screen (AID 1088); conditions: higher = more signal;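 further: binding of Prmt1 protein to compounds spotted on small-molecule microarray slides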
[12] = growth effects on S. cerevisiae YJM789 – YJM789 clinical isolate, OD600, 24 h, basal, primary screen (AID 1089); conditions: higher = more signal, called active from +8 up or from −8 down;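 further: growth of clinical yeast isolate S. cerevisiae YJM 789 seeded 1000 cells per well; test concentration not given here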
[13] = S. pombe growth modifiers, basal conditions – strain 972, OD600, 24 h, no modulator, primary screen (AID 1090);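 further: basal condition with compound alone and no growth modifier present; test concentration not given here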; conditions: S. pombe 972 growth, higher = more signal, called active from +8 up or from −8 down
[14] = budding yeast growth modifiers under rapamycin – strain BY4716, OD600, 96 h, primary screen (AID 1091); further: test concentration not given here; conditions: S. cerevisiae BY4716 + rapamycin, higher = more signal, called active from +8 up or from −8 down
[15] = molecular target: Torsin-1A-interacting protein 2 (Homo sapiens) (UniProt Q8NFQ8); test: small molecules binding lysate-expressed LULL1 – cell lysate, human LULL1 lysate, 635/667 nm fluorescence, primary screen (AID 1092); conditions: small-molecule microarray, hLULL1 lysate binding, 635 nm fluorescence; higher = more signal;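 further: probe is lysate of COS7 cells overexpressing human LULL1; score merges per-feature 667 nm fluorescence with signal-to-noise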
[16] = optical density change of DRC41 E. coli – strain DRC41, OD650, 24 h, E. coli filamentation project, primary screen (AID 1093);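 further: MC1000 strain lacking acrAB efflux and sulA so SOS filamentation is blocked; test concentration not given here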; conditions: E. coli DRC41 growth, higher = more signal, called active from +8 up or from −8 down
[17] = probe aLefty2 binding to arrayed compounds – biochemical, biotinylated probe, 635/667 nm fluorescence, primary screen (AID 1094); conditions: small-molecule microarray, higher = more signal;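 further: score merges spot fluorescence near 667 nm with spot signal-to-noise ratio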
[18] = system: Noggin (protein binding on small-molecule microarray); test: small molecules binding Noggin protein – biochemical, 635/667 nm fluorescence, primary screen (AID 1095); conditions: 635 nm fluorescence, higher = more signal;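 further: score merges 667 nm feature fluorescence with signal to noise over triplicate slides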
[19] = molecular target: Neurogenic locus notch homolog protein 3 (Homo sapiens) (UniProt Q9UM47); test: small molecules binding NOTCH3 protein – biochemical, 635/667 nm fluorescence, primary screen (AID 1096); conditions: small-molecule microarray, 635 nm fluorescence, higher = more signal
Chain of Neurogenic locus notch homolog protein 3 (Homo sapiens) (Q9UM47 whole entry, looked up): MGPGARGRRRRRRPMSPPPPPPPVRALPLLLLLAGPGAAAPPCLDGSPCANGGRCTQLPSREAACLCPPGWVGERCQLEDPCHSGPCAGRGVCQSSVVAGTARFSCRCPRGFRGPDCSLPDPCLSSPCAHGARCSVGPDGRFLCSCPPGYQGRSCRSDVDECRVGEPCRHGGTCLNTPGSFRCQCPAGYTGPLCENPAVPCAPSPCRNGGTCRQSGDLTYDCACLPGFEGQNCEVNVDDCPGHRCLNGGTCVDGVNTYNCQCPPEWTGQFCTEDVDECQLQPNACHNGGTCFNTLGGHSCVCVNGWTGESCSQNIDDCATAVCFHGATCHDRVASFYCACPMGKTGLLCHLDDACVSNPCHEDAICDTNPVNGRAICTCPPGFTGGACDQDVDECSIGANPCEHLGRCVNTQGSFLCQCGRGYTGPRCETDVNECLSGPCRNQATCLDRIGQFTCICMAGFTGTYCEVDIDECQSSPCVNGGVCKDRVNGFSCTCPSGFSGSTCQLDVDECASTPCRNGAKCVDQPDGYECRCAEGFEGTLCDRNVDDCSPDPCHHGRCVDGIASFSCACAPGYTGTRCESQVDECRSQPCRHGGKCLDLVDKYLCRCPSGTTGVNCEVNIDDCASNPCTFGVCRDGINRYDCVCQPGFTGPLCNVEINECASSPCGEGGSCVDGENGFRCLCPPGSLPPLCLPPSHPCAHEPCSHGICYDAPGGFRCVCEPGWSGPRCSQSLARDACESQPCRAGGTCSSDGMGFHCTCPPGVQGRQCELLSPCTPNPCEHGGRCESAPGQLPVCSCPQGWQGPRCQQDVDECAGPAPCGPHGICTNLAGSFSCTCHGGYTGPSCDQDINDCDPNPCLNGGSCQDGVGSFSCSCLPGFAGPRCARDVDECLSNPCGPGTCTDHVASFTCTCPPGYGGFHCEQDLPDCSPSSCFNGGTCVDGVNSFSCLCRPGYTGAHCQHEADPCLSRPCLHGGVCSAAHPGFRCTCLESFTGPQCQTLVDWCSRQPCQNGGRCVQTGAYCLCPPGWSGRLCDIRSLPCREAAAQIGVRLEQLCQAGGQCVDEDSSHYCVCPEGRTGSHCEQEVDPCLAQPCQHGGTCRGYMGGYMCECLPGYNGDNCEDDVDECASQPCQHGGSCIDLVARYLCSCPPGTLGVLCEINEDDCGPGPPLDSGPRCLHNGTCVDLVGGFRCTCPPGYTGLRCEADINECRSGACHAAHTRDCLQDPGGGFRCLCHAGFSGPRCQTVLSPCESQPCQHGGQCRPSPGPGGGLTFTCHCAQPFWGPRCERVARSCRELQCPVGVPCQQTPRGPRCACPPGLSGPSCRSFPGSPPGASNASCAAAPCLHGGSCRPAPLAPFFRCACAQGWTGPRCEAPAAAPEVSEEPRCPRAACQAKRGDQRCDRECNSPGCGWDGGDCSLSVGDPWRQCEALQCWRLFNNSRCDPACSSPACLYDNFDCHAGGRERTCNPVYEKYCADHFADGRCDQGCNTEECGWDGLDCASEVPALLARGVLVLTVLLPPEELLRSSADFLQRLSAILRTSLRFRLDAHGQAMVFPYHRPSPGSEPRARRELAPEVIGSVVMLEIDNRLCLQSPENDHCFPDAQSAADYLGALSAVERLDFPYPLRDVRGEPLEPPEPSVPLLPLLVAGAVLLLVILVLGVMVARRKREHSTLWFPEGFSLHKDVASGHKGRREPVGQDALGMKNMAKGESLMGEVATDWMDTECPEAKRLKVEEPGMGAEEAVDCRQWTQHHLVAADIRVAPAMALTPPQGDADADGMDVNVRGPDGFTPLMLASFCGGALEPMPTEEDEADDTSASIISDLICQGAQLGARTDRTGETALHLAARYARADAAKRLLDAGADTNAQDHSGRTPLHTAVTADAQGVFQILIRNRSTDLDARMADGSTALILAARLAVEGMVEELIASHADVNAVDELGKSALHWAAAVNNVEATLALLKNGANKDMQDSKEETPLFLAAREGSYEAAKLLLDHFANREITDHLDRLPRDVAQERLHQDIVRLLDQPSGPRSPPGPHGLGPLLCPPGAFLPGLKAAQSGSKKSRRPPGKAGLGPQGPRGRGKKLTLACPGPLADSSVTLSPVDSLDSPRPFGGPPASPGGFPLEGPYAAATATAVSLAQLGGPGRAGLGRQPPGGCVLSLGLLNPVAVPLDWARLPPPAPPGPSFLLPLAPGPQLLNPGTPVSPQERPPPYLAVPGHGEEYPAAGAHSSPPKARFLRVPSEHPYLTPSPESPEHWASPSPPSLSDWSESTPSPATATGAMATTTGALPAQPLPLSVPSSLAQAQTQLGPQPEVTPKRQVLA

[20] = probe aEGFR binding to arrayed compounds – biochemical, biotinylated probe, 635/667 nm fluorescence, primary screen (AID 1097); conditions: small-molecule microarray, higher = more signal;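 further: probe is a biotinylated anti-EGFR antibody binding compounds printed on slides; score combines fluorescence near 667 nm and signal to noise of each spot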

Structure (SMILES) | composite z-score [1] | composite z-score [2] | composite z-score [3] | composite z-score [4] | composite z-score [5] | composite z-score [6] | composite z-score [7] | z-score [8] | composite z-score [9] | composite z-score [10] | composite z-score [11] | z-score [12] | z-score [13] | z-score [14] | composite z-score [15] | z-score [16] | composite z-score [17] | composite z-score [18] | composite z-score [19] | composite z-score [20]
CO[C@H]1COC(=O)CC=C[C@H](C)[C@H](OC)COC(=O)[C@@H](C)NC(=O)CC=C[C@@H]1C | -0.57 | 2.19 | -0.246 | -0.225 | -0.755 | -0.468 | 0.659 | 0.484 (inactive) | -0.39 | 0.172 | 1.56 | -1.77 (inactive) | -0.391 (inactive) | -0.735 (inactive) | 0.525 | -0.159 (inactive) | -0.0122 | 1.61 | 0.346 | -0.0313
CC(=O)OC[C@H]1O[C@H](CC=NOC[C@@H](O)COCc2ccco2)C=C[C@@H]1OC(C)=O | -0.37 | 2.66 | -0.186 | -0.153 | -0.315 | -0.974 | 0.717 | -1.31 (inactive) | 0.621 | 0.212 | 1.54 | 0.441 (inactive) | -0.0992 (inactive) | 0.116 (inactive) | -0.275 | 0.53 (inactive) | 0.0658 | 1.77 | -0.084 | 0.495
CCOC(=O)[C@H](CC(C)C)NC(=O)CCC1CC(OC(=O)NCc2ccc3c(c2)OCO3)CC2(CCCC(COC(=O)NCCc3ccc(Cl)cc3)O2)O1 (stereo not given in full) | -0.549 | -0.08 | -0.129 | 0.744 | 0.331 | 1.1 | 0.993 | 0.924 (inactive) | -0.0845 | -0.0237 | 1.3 | -1.06 (inactive) | -0.571 (inactive) | -1.81 (inactive) | 1.39 | 0.544 (inactive) | -0.0615 | 0.553 | 0.951 | 0.065
CCc1cc2c(nc1CC)CCN(CCC(C)=NOC[C@@H](C)[C@H](OCc1ccccc1)C(C)C)C2 | -0.251 | -0.176 | -0.226 | -1.25 | -1.17 | -0.769 | -0.47 | -0.856 (inactive) | -1.36 | -0.132 | 0.0757 | -2.41 (inactive) | -4.16 (inactive) | -1.32 (inactive) | 0.198 | -0.966 (inactive) | -0.224 | -0.249 | -1.38 | -0.25
CC(C)[C@@H](OCc1ccccc1)[C@H](C)C=NO[C@@H](C)c1cn([C@H](CO)Cc2ccccc2)nn1 | -0.474 | 0.384 | 0.491 | 0.175 | 0.301 | -0.236 | -0.419 | 0.193 (inactive) | 0.155 | -0.175 | 0.195 | -2.32 (inactive) | -3.21 (inactive) | -1.14 (inactive) | 0.559 | 0.96 (inactive) | -0.186 | 0.803 | 0.543 | -0.128
C[C@H]1C=CCC(=O)OC[C@H](C)C(=O)N2CCC[C@H]2C(=O)OC1 | -0.815 | 2.27 | -0.291 | -0.517 | -0.594 | -1.01 | 1.32 | 0.263 (inactive) | 0.227 | 0.107 | 1.54 | 0.94 (inactive) | 0.499 (inactive) | -0.0933 (inactive) | -1.44 | 0.0085 (inactive) | -0.228 | 2.09 | 0.373 | 0.177
CCOC(=O)[C@H](Cc1ccccc1)NC(=O)CCC1CC(OC(=O)NCCc2ccc(F)cc2)CC2(CCCC(COC(=O)NCc3cccc(C(F)(F)F)c3)O2)O1 (stereo not given in full) | -0.334 | 0.0606 | 0.0102 | 0.758 | 1.49 | 1.28 | 1.05 | -0.342 (inactive) | 0.332 | -0.121 | 1.45 | 0.563 (inactive) | 0.106 (inactive) | 0.029 (inactive) | 2.9 | 0.468 (inactive) | -0.0008 | 0.832 | 1.11 | 0.12
O=C1[C@H]2[C@H]3[C@H](O)[C@H](O)CC(=NO[C@@H]4O[C@H](CO)[C@@H](O)[C@H](O)[C@H]4O)[C@@H]3CC[C@H]2C(=O)N1C1CCCCC1 | -0.599 | -0.0085 | -0.0924 | 0.233 | 0.598 | 0.132 | 0.0698 | -0.637 (inactive) | 0.296 | -0.0645 | 0.112 | 0.0081 (inactive) | -0.159 (inactive) | -0.291 (inactive) | 0.301 | -0.166 (inactive) | -0.174 | 0.662 | 0.749 | -0.111
COc1ccc2c(c1)O[C@@H](c1cccc(C(F)(F)F)c1)[C@H](O)C2=O | -0.609 | -0.184 | -0.131 | 0.452 | 0.242 | 0.0761 | 0.4 | -0.682 (inactive) | 0.0335 | -0.236 | 0.222 | -3.42 (inactive) | -6.34 (inactive) | -0.489 (inactive) | 1.19 | 1.2 (inactive) | -0.261 | 0.614 | 0.661 | 0.0251
C#CCCCON=C1C[C@@H](O)[C@@H](O)[C@@H]2[C@@H]3C(=O)N([C@@H](C)c4ccccc4)C(=O)[C@@H]3CC[C@@H]12 | -0.0065 | -0.318 | -0.17 | -0.46 | -0.351 | -0.191 | -0.934 | 0.0665 (inactive) | -0.069 | -0.267 | -0.0587 | 0.837 (inactive) | 1.4 (inactive) | 1.26 (inactive) | -0.148 | 0.761 (inactive) | -0.161 | -0.225 | -0.746 | -0.1
